Bioassay records from PubChem BioAssay.
Shown are actives, neighbours in structure and some others; about 17% of the full set was active somewhere.
ATXN viability: reduces viability in counter-screen for ATXN expression inhibitors | S2 cells (HEK-293 line with an ATXN2-luciferase reporter) viability, CellTiter-Fluor protease fluorescence, 24 h | Potency, µM (highest dose often 56.7 µM), actives largely listed as cytotoxic | hit rate 0.49% among 400,000; note: nearly all actives have a fitted effect of over 40% in size
HepG2 tox: counter-screen for TGF-b inhibitors: cytotoxicity in HepG2 cells; HepG2 CAGA-GFP viability, ATP luminescence, 18 h; Potency, µM (series often up to 46.1 µM), most hits filed as cytotoxic; hit rate 0.76% among 410,000; AID 588856
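HepG2 CAGA-GFP cells (1000/well, DMEM with 1% FBS) received compound, then TGF-beta at 500 pg/mL final, and were incubated 18 hours at 37 degrees C. Viability was read by CellTiter-Glo luminescence. Media-only wells were set as complete cell-killing and DMSO as no toxicity.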
TGFb inhibitor: blocks TGF-b signaling | HepG2 CAGA-GFP TGF-b/SMAD3 reporter, GFP fluorescence, 18 h; TGF-beta stimulated, 500 pg/mL final | Potency, µM (highest dose often 46.1 µM), usual class: inhibitors | hit rate 1.2% among 410,000; note: nearly all actives have a fitted effect of over 65% in size
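GFP signal (ex488/em500-530) from TGF-beta-stimulated HEPG2 CAGA-GFP cells, 500 pg/mL final, 18 h at 37 degrees C in DMEM plus 1% FBS, normalized to unstimulated and DMSO-stimulated controls.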
TDP1 cell CPT: growth inhibition of DT40 Tdp1-/-;hTDP1 cells with camptothecin (screen for TDP1 inhibitors); hit rate 12% among 420,000; chicken DT40 Tdp1-/-;hTDP1 cells + 20 nM CPT, ATP luminescence, 48 h; AID 686979; Potency, µM (top dose mostly 46.2 µM), most hits filed as inhibitors; note: nearly all actives have a fitted effect of over 55% in size
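Chicken DT40 Tdp1-/- cells stably complemented with human TDP1 were seeded at 400 cells/well in medium containing 20 nM camptothecin, exposed to pin-transferred compounds, and grown at 37 °C for at least 48 hr. Viability was read as ATP luminescence.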
ATXN2 expr inh: reduces ATXN2 reporter expression in HEK-293 cells. HEK-293 ATXN2-luciferase reporter, luminescence, 24 h. Potency, µM (highest dose often 57 µM), hits mostly inhibitors. hit rate 0.72% among 360,000. AID 1745845; note: nearly all actives have a fitted effect of over 55% in size
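ATXN2-luciferase reporter cells (luciferase flanked by upstream and downstream ATXN2 gene portions) were treated 24 h at 37 °C with compounds at up to 57 uM. SteadyGlo luminescence gave expression; GF-AFC fluorescence gave viability.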
TDP1 cell noCPT: qHTS for Inhibitors of human tyrosyl-DNA phosphodiesterase 1 (TDP1): qHTS in cells in absence of CPT | DT40 Tdp1-/- hTDP1 cells, no CPT, ATP luminescence, 48 h | Potency, µM (series often up to 46.2 µM), hits mostly inhibitors | hit rate 15% among 420,000; note: nearly all actives have a fitted effect of over 55% in size
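Seeded 400 DT40-hTDP1 cells/well (vehicle DMSO, no 20 nM CPT); pinned compounds; ≥48 hr at 37 °C; CellTiter-Glo luminescence as viability measure.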
A number is an active result; [ ] = dose if it differs, or a comment. Calls come from the whole dose curve; as a rule, active = well fitted curve in the direction sought with a large enough effect; inconclusive = small, poorly fitted or top-dose-only effect, or another doubt; inactive = no such curve, though single readings can be large; an effect the other way counts as inactive or inconclusive.

Screening N#Cc1ccc(Oc2c(Cl)cncc2Cl)cc1 returned ATXN viability inactive, HepG2 tox inactive, TGFb inhibitor inactive, TDP1 cell CPT inconclusive, ATXN2 expr inh inactive and TDP1 cell noCPT inactive.
COc1cc(C(=O)OCCc2cc3ccccc3c(=O)o2)cc(OC)c1OC was read as ATXN viability inconclusive, HepG2 tox inactive, TGFb inhibitor inactive, TDP1 cell CPT 4.1µM, ATXN2 expr inh inconclusive and TDP1 cell noCPT 5.8µM.
`O=C(OCC(=O)N1CCCC1)c1cc2c(cc1[N+](=O)[O-])OCCO2` gave ATXN viability inconclusive, HepG2 tox inactive, TGFb inhibitor inactive, TDP1 cell CPT inactive and TDP1 cell noCPT inactive.
`O=C(CNCc1ccc(Cl)cc1)Nc1cc(S(=O)(=O)N2CCCC2)ccc1Cl` gave ATXN viability inconclusive, HepG2 tox inactive, TGFb inhibitor inconclusive, TDP1 cell CPT 20.6µM, ATXN2 expr inh inactive and TDP1 cell noCPT inconclusive.
`Cc1cccc(NC(=O)c2cc([N+](=O)[O-])ccc2N2CCCCC2)n1` gave ATXN viability inactive, HepG2 tox inactive, TGFb inhibitor inactive, TDP1 cell CPT inconclusive, ATXN2 expr inh inactive and TDP1 cell noCPT inconclusive.
`CC1=CC(C)(C)N(C(=O)CNC2CCCC2)c2cc(C)ccc21` gave ATXN viability inactive, HepG2 tox inactive, TGFb inhibitor inactive, TDP1 cell CPT inconclusive, ATXN2 expr inh inactive and TDP1 cell noCPT 26µM.
`O=c1cc(-c2ccccc2)n2c(SCc3ccc([N+](=O)[O-])cc3)nnc2[nH]1` gave HepG2 tox inactive, TGFb inhibitor inactive, TDP1 cell CPT inactive and TDP1 cell noCPT inactive.
`CC1CCN(C(=O)CN2c3ccc(C(C)C)cc3-c3ccccc3S2(=O)=O)CC1` gave ATXN viability inconclusive, HepG2 tox inactive, TGFb inhibitor inactive, TDP1 cell CPT 15µM, ATXN2 expr inh inactive and TDP1 cell noCPT 23µM.
`COC(=O)c1ccc(C23CC4(C2)[C@H](CN(Cc2cccnc2)[C@@H]4c2ccccc2)C3c2ccccc2)cc1` (some centres not stated) gave ATXN viability inactive, HepG2 tox inactive, TGFb inhibitor inconclusive, TDP1 cell CPT 23µM, ATXN2 expr inh inactive and TDP1 cell noCPT 23µM.
For CCOC(=O)CC(=O)CSc1nc2ccccc2c(=O)n1-c1ccc(C(=O)N2CCOCC2)cc1 the results were ATXN viability inactive, HepG2 tox inactive, TGFb inhibitor inactive, TDP1 cell CPT inactive, ATXN2 expr inh inactive and TDP1 cell noCPT inactive.
`CCCN(CC(=O)Nc1ccccc1C)C(=O)c1ccc(C2SCCS2)cc1` gave ATXN viability inactive, HepG2 tox inactive, TGFb inhibitor inactive, TDP1 cell CPT inconclusive, ATXN2 expr inh inactive and TDP1 cell noCPT inconclusive.
COC(=O)C1=C(C)N(C)C(=O)NC1c1c(OC)ccc2ccccc12 (configuration not stated) was read as ATXN viability inactive, HepG2 tox inactive, TGFb inhibitor inactive, TDP1 cell CPT inactive, ATXN2 expr inh inactive and TDP1 cell noCPT inactive.
Screening COC(=O)C(NC(=O)c1ccccc1)=C(C)C returned ATXN viability inactive, HepG2 tox inactive, TGFb inhibitor inactive, TDP1 cell CPT 18µM, ATXN2 expr inh inactive and TDP1 cell noCPT inconclusive.
Screening COCC(=O)Nc1cc(C(=O)N2CCOc3ccccc3C2)cc2nc(-c3cccnc3)n(C)c12 returned ATXN viability inconclusive, TDP1 cell CPT inactive[9.04 µM] and TDP1 cell noCPT inactive.
For O=C(NNC(=S)NC1CCCCC1)c1ccc(Cl)s1 the results were ATXN viability inactive, HepG2 tox inactive, TGFb inhibitor inconclusive, TDP1 cell CPT inactive, ATXN2 expr inh inactive and TDP1 cell noCPT 15µM.
For c1ccc2c(c1)CCN(c1nc(CN3CCOCC3)nc3sc4c(c13)CCCC4)C2 the results were ATXN viability inconclusive, HepG2 tox inactive, TGFb inhibitor inconclusive, TDP1 cell CPT 23.1µM, ATXN2 expr inh inactive and TDP1 cell noCPT 16.4µM.
Screening COc1ccc(C(=O)N2CCC(C(=O)Nc3ccc4c(c3)OCO4)CC2)cc1 returned ATXN viability inactive, HepG2 tox inactive, TGFb inhibitor inactive, TDP1 cell CPT inactive and TDP1 cell noCPT inactive.
Screening O=C(NCc1cccc(F)c1)c1ccc2nc(N3CCCCC3)sc2c1 returned ATXN viability inactive, HepG2 tox inactive, TGFb inhibitor inactive, TDP1 cell CPT inconclusive, ATXN2 expr inh inactive and TDP1 cell noCPT inactive.
`O=C(OC(C(=O)N1CCOCC1)c1ccccc1)c1c2c(nc3ccccc13)CCCC2` (configuration not stated) gave HepG2 tox inactive, TGFb inhibitor inactive, TDP1 cell CPT inconclusive and TDP1 cell noCPT 14µM.
Screening COc1ccc(-c2nc3ccc(Cl)cn3c2CC(C)(C)C)cc1OC returned ATXN viability inactive, HepG2 tox inactive, TGFb inhibitor inactive, TDP1 cell CPT inconclusive, ATXN2 expr inh inactive and TDP1 cell noCPT inactive.
`Cc1ccc(S(=O)(=O)N2CCOCC2)cc1C(=O)Nc1ccc(N2CCCCCC2)cc1` gave ATXN viability inactive, HepG2 tox inactive, TGFb inhibitor inconclusive, TDP1 cell CPT 4.6µM, ATXN2 expr inh inactive and TDP1 cell noCPT 4.6µM.
`COc1ccc(N(C(=O)c2ccc(C(C)(C)C)cc2)S(=O)(=O)c2ccc(Cl)cc2)cc1` gave ATXN viability inconclusive, HepG2 tox inactive, TGFb inhibitor inactive, TDP1 cell CPT inconclusive, ATXN2 expr inh inconclusive and TDP1 cell noCPT 21µM.
For CC(=O)N[C@@H]1C(O[C@H]2O[C@H](C(=O)O)C(O)[C@H](O)[C@H]2O)[C@H](O)[C@@H](CO)O[C@H]1O[C@@H]1C(C(=O)O)O[C@@H](O[C@H]2[C@H](O)[C@@H](CO)OC(O)[C@@H]2NC(C)=O)[C@H](O)[C@H]1O (some centres not stated) the results were TDP1 cell CPT inactive and TDP1 cell noCPT 21µM.
O=C(Cn1ncc2c3ccccc3n(Cc3ccccc3F)c2c1=O)NCCc1ccc(Cl)cc1 was read as ATXN viability inactive, HepG2 tox inactive, TGFb inhibitor inactive, TDP1 cell CPT inconclusive, ATXN2 expr inh inactive and TDP1 cell noCPT inactive.
`CN(c1ccc(C(=O)N2CCN(c3ccc(F)cc3)CC2)cc1)S(C)(=O)=O` gave ATXN viability inactive, HepG2 tox inactive, TGFb inhibitor inactive, TDP1 cell CPT 13µM, ATXN2 expr inh inactive and TDP1 cell noCPT inconclusive.
Screening O=c1oc2ccccc2c(O)c1/C=N/c1ncccn1 returned ATXN viability inactive, HepG2 tox inactive, TGFb inhibitor inactive, TDP1 cell CPT inactive, ATXN2 expr inh inactive and TDP1 cell noCPT inactive.
For Cc1cccc(OCCCSc2nc3ccccc3[nH]2)c1 the results were ATXN viability inactive, HepG2 tox inactive, TGFb inhibitor inactive, TDP1 cell CPT inconclusive, ATXN2 expr inh inactive and TDP1 cell noCPT inactive.
Screening COc1ccc(C(=O)c2ccc(Cl)c([N+](=O)[O-])c2)cc1 returned ATXN viability inconclusive, HepG2 tox inactive, TGFb inhibitor inconclusive, TDP1 cell CPT 0.82µM, ATXN2 expr inh inactive and TDP1 cell noCPT 0.731µM.
